Test in all cases: qHTS profiling for inhibitors of Plasmodium falciparum proliferation (AID 504749); also: nearly all actives have a fitted effect of over 60% in size
What all share (details): P. falciparum in erythrocytes, SYBR Green DNA, 72 h; series mostly up to 28.7 µM

One assay has as its system AS120. The method, boiled down: (§1)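 Fluorescence of SYBR Green-bound parasite DNA, read at 485/535 nm, served as the growth measure. Infected erythrocytes were cultured with compound 72 h; artemisinin (0.29 uM) and DMSO wells defined the normalization range.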
In another assay the test system is ATS95. The method, boiled down:
as §1

A further assay has as its system C2A. The method, boiled down:
as §1

The test system of another assay is CP192. Summed up:
as §1

In a further assay the test system is CP194. The method, boiled down: as §1
A further assay relates to CP201. The method, boiled down: as §1
Another assay has as its system CP203. Summed up: as §1
A further assay deals with CP215. Summed up:
as §1

Another assay relates to CP238. Summed up:
as §1

In another assay the test system is CP256. The method, boiled down: as §1
Another assay concerns CP211. Summed up: as §1
For a further assay, the system named is CP237. Summed up: as §1
For another assay, the system named is ATS189. Summed up: as §1
The next assay has as its system CP185. Summed up:
as §1

The subject of a further assay is CP191. The method, boiled down:
as §1

A further assay relates to CP217. Summed up: as §1
The subject of a further assay is CP247. The method, boiled down:
as §1

In the next assay the test system is CP250. Summed up: as §1
The next assay has as its system CP252. The method, boiled down: as §1
A further assay deals with CP260. The method, boiled down:
as §1

Records with an inconclusive call do not appear. Calls of active or inactive are those of the source. Calls follow the shape of the dose curve; as a rule, active = well fitted inhibition curve with a large enough effect; inconclusive = small, poorly fitted or top-dose-only effect; inactive = flat fitted curve, though single readings scatter.
Potency is read from the fitted curve at half-maximal effect.

Take `NC(=O)c1cc([N+](=O)[O-])cc([N+](=O)[O-])c1`: the Potency result in the assay on AS120, in the assay on ATS95, in the assay with C2A, in the assay with CP192, in the assay with CP194 and in the assay on CP201 was “inactive” each time. Besides, the Potency result in the assay with CP203, in the assay on CP215, with CP238 and with CP256 was “inactive” each time.
As to `C=CCN1C[C@H](C)N([C@H](c2ccc(C(=O)N(CC)CC)cc2)c2cccc(OC)c2)C[C@H]1C`, the Potency entry in the assay on CP192, in the assay with CP194, with CP201, with CP203, with CP211 and with CP215 was “inactive” each time. Moreover, the Potency entry in the assay with CP238 is “inactive”. In addition, in the assay with CP237, the Potency is 12.6 µM (active).
In the case of `CC(C)(C)NCC(O)c1cc(Cl)c(N)c(C(F)(F)F)c1` (stereo unspecified), the Potency was 5.62 µM (active) in the assay with AS120; 7.08 µM (active) in the assay on ATS189; 10 µM (active) with C2A; 10 µM (active) in the assay with CP185; 4.47 µM (active) in the assay with CP191; 11.2 µM (active) with CP217. Moreover, the Potency in the assay on CP237 was 7.08 µM (active); in the assay on CP238, 8.91 µM (active); with CP247, 10 µM (active); in the assay with CP250 it was 10 µM (active); in the assay with CP252 it was 8.91 µM (active); in the assay with CP256, 11.2 µM (active). Besides, the Potency in the assay on CP260 is 12.6 µM (active). In addition, the Potency result with CP192 and in the assay with CP201 was “inactive” each time.
As to `C[C@](O)(CS(=O)(=O)c1ccc(F)cc1)C(=O)Nc1ccc(C#N)c(C(F)(F)F)c1`, the Potency result with AS120, in the assay on ATS189, in the assay with ATS95, in the assay with C2A, in the assay with CP185 and with CP191 was “inactive” throughout. Also, the Potency entry in the assay with CP192, in the assay with CP194, in the assay with CP201, in the assay on CP211, with CP215 and with CP217 was “inactive” each time. For the same compound, the Potency entry in the assay with CP237, in the assay on CP238, in the assay on CP247, in the assay with CP250, with CP252 and with CP256 was “inactive” each time. In addition, the Potency result with CP260 is “inactive”.
In the case of `O=C1c2ccccc2C(=O)C1C(=O)C(c1ccccc1)c1ccccc1`, the Potency entry in the assay on ATS189, with ATS95, in the assay with C2A, with CP185, with CP191 and with CP192 was “inactive” in each case. The Potency entry with CP194, with CP203, with CP211, in the assay with CP215, with CP217 and in the assay with CP237 was “inactive” each time. Further, the Potency entry in the assay on CP238, with CP247, in the assay with CP250, with CP252 and in the assay with CP256 was “inactive” in each case.
Consider `O=C(N/N=C/c1ccc([N+](=O)[O-])o1)c1cc([N+](=O)[O-])cc([N+](=O)[O-])c1O`, for which the Potency in the assay with AS120 was 0.141 µM (active); with ATS189 it was 0.316 µM (active); with C2A it was 0.0178 µM (active); in the assay with CP185, 0.0631 µM (active); with CP191 it was 0.178 µM (active); in the assay on CP217, 0.0028 µM (active). Further, the Potency with CP238 was 0.0708 µM (active); in the assay with CP247, 0.02 µM (active); in the assay on CP250, 0.1 µM (active); in the assay with CP256, 0.251 µM (active).
On to `O=P1(N(CCCl)CCCl)NCCCO1` (stereo unspecified), for which the Potency entry in the assay on AS120, in the assay with ATS189, in the assay on ATS95, with C2A, in the assay with CP185 and in the assay on CP191 was “inactive” throughout. In addition, the Potency entry in the assay with CP192, in the assay on CP194, in the assay on CP201, with CP203, with CP211 and in the assay on CP215 was “inactive” each time. In addition, the Potency entry in the assay on CP217, in the assay with CP237, with CP238, with CP247, in the assay on CP250 and in the assay on CP252 was “inactive” each time. Further, in the assay with CP260, the Potency result was “inactive”.
As to `O=C1Nc2ccc(Cl)cc2C(c2ccccc2Cl)=NC1O` (stereo unspecified), the Potency result with AS120, with ATS189, with C2A, in the assay with CP185, in the assay with CP191 and with CP192 was “inactive” throughout. The Potency result in the assay with CP194, in the assay with CP201, in the assay on CP203, in the assay with CP211, in the assay with CP217 and in the assay on CP237 was “inactive” each time. Also, the Potency result with CP238, in the assay with CP247, with CP250, with CP252, with CP256 and in the assay with CP260 was “inactive” each time.
Consider `CC(C)c1cccc(C(C)C)c1O`, for which the Potency entry in the assay on AS120, in the assay on ATS189, with ATS95, with C2A, with CP185 and in the assay with CP191 was “inactive” throughout. Moreover, the Potency entry with CP192, in the assay with CP194, with CP201, in the assay on CP215, in the assay on CP217 and in the assay with CP237 was “inactive” throughout. Besides, the Potency result with CP238, in the assay with CP247, in the assay with CP250, in the assay with CP252, in the assay with CP256 and in the assay with CP260 was “inactive” in each case.
With `CCCCCCC(=O)CCCCCC/C=C/C[C@@H](O)[C@H](O)[C@@](N)(CO)C(=O)O`, the Potency entry with AS120, in the assay with ATS189, in the assay on ATS95, in the assay on C2A, in the assay on CP185 and with CP191 was “inactive” in each case. Also, the Potency result with CP192, in the assay with CP194, in the assay on CP201, with CP203, with CP211 and in the assay on CP215 was “inactive” in each case. For the same compound, the Potency result with CP217, in the assay on CP237, with CP238, with CP247, with CP252 and with CP256 was “inactive” throughout. Also, the Potency result in the assay on CP260 is “inactive”.
Take `COc1c2c(cc3c1OCO3)CCN(C)C2`: the Potency result in the assay with AS120, in the assay on ATS189, in the assay on ATS95, in the assay on C2A, in the assay with CP185 and with CP191 was “inactive” throughout. For the same compound, the Potency entry in the assay on CP192, with CP194, in the assay on CP201, with CP203, in the assay with CP215 and with CP217 was “inactive” each time. The Potency result in the assay with CP237, in the assay on CP238, in the assay on CP247, in the assay with CP250, with CP252 and in the assay on CP256 was “inactive” in each case. Besides, the Potency result with CP260 was “inactive”.
For `O=C(Nc1ccc(Br)cc1)c1cc(Br)cc(Br)c1O`, the Potency result in the assay with AS120, with ATS189, in the assay with ATS95, in the assay on C2A, with CP185 and with CP191 was “inactive” each time. The Potency entry in the assay on CP192, with CP194, with CP201, in the assay with CP211, in the assay on CP215 and with CP217 was “inactive” in each case. For the same compound, the Potency result in the assay on CP237, in the assay on CP238, in the assay on CP247, with CP250, in the assay with CP252 and in the assay on CP256 was “inactive” each time. In the assay with CP260, the Potency result was “inactive”.
Take `CCCC(C)(COC(N)=O)COC(N)=O`: the Potency entry with AS120, in the assay on ATS189, in the assay with ATS95, in the assay with C2A, with CP185 and in the assay on CP191 was “inactive” in each case. In addition, the Potency entry with CP192, in the assay with CP194, with CP201, in the assay on CP203, in the assay on CP211 and with CP217 was “inactive” throughout. Moreover, the Potency result with CP237, with CP238, with CP247, in the assay on CP250, in the assay with CP252 and with CP256 was “inactive” each time. Further, the Potency entry with CP260 was “inactive”.
As to `O=C1Nc2ccc(Cl)cc2C(c2ccccc2)=NC1O` (stereo unspecified), the Potency result with AS120, in the assay on ATS189, in the assay with ATS95, with C2A, in the assay on CP185 and in the assay on CP191 was “inactive” throughout. In addition, the Potency entry in the assay with CP192, with CP194, with CP201, with CP203, in the assay with CP211 and in the assay with CP217 was “inactive” in each case. Moreover, the Potency result in the assay with CP237, in the assay on CP238, in the assay with CP247, in the assay with CP250, with CP252 and in the assay with CP256 was “inactive” throughout. Besides, the Potency entry in the assay on CP260 is “inactive”.
With `COc1ccc2c(c1OC)C(=O)O[C@H]2[C@@H]1c2cc3c(cc2CCN1C)OCO3`, the Potency result in the assay with CP192, with CP194, with CP201, in the assay on CP203, with CP211 and in the assay on CP215 was “inactive” each time.
As to `COP(=S)(OC)SCN1C(=O)c2ccccc2C1=O`, the Potency result in the assay with AS120, with ATS189, with ATS95, in the assay on C2A, in the assay on CP185 and with CP191 was “inactive” throughout. Besides, the Potency result in the assay on CP192, with CP194, in the assay on CP201, in the assay on CP203, in the assay on CP211 and with CP215 was “inactive” each time. Besides, the Potency entry in the assay on CP217, in the assay with CP237, in the assay with CP238, in the assay with CP250, with CP252 and in the assay with CP256 was “inactive” throughout. For the same compound, the Potency result in the assay on CP260 is “inactive”.
As to `COc1ccc2c(c1)C13CCCC[C@@H]1C(C2)N(C)CC3` (stereo partly specified), the Potency result with AS120, with ATS189, with C2A, in the assay on CP191, with CP192 and in the assay on CP201 was “inactive” each time. Moreover, the Potency entry with CP211, with CP215, with CP217, in the assay on CP237, in the assay with CP238 and with CP247 was “inactive” in each case. Further, the Potency result with CP250 and with CP252 was “inactive” throughout. Further, the Potency with CP260 was 11.2 µM (active).
For the compound `CN1C(=O)C(O)N=C(c2ccccc2)c2cc(Cl)ccc21` (stereo unspecified), the Potency result in the assay with AS120, with ATS189, in the assay with ATS95, in the assay with C2A, in the assay with CP185 and in the assay with CP191 was “inactive” throughout. The Potency result with CP192, in the assay with CP194, in the assay with CP201, in the assay with CP203, in the assay with CP211 and in the assay with CP217 was “inactive” each time. The Potency entry with CP237, with CP238, in the assay on CP247, with CP250, with CP252 and in the assay on CP256 was “inactive” each time. For the same compound, the Potency entry in the assay with CP260 was “inactive”.
As to `CNC(C)(C)Cc1ccccc1`, the Potency entry with AS120, in the assay with ATS189, with ATS95, in the assay on C2A, in the assay on CP185 and in the assay on CP191 was “inactive” throughout. The Potency entry with CP194, with CP201, with CP203, with CP211, with CP215 and with CP217 was “inactive” in each case. Besides, the Potency result in the assay with CP238, in the assay with CP247, in the assay on CP250, in the assay with CP252, in the assay on CP256 and in the assay on CP260 was “inactive” each time.

The values above are taken from PubChem BioAssay (NCATS).
